Results published in PubChem BioAssay AID2680 (National Center for Advancing Translational Sciences (NCATS), 2010).
Some of the results follow. Entries that show only a call come without a potency. Results filed as inconclusive are left out. Activity calls are given as the source filed them. The call rests on the fitted dose curve; in most records, active means well fitted inhibition curve with a large enough effect; inconclusive means small, poorly fitted or top-dose-only effect; inactive means no such curve, though single readings can be large or run the other way.

These compounds were tested against Glutathione-independent formaldehyde dehydrogenase (Pseudomonas putida) (UniProt P46154) (assay: Counterscreen for JMJD2E Inhibitors: qHTS Assay for Inhibitors of Formaldehyde Dehydrogenase (FDH)). Details: FDH enzyme assay, NADH fluorescence kinetic; series mostly up to 56.7 µM.
Method: This assay is a counterscreen for a related assay for inhibitors of JMJD2E. See AID 2147 for details. The JMJD2E assay utilized an FDH-coupled protocol. To screen for false positive results in the primary assay due to inhibition of the formaldehyde dehydrogenase coupled enzyme, an FDH-only assay was run using FDH as the enzyme (0.000025 U/uL final concentration) and 10 uM formaldehyde and 0.25 mM NAD+ as the substrate, and following the same fluidic protocol as described in AID 2147 for the coupled HTS assay. Actives in this assay are likely false positives of the primary HTS.
Assay is initiated by dispensing 3 uL of enzyme solution (4/3x final concentration) into a 1,536-well assay plate using a nanoliter solenoid-based dispenser (Beckman-Coulter, Fullerton, CA). After pintool transfer of compound solution, the assay plate is incubated at room temperature for 10 minutes, followed by a 1 uL addition of 4x substrate solution to initiate the reaction (final assay volume of 4 uL). The plate is then manually transferred into the ViewLux reader for kinetic measurements.

Sequence of Glutathione-independent formaldehyde dehydrogenase (Pseudomonas putida) (P46154 whole entry, looked up): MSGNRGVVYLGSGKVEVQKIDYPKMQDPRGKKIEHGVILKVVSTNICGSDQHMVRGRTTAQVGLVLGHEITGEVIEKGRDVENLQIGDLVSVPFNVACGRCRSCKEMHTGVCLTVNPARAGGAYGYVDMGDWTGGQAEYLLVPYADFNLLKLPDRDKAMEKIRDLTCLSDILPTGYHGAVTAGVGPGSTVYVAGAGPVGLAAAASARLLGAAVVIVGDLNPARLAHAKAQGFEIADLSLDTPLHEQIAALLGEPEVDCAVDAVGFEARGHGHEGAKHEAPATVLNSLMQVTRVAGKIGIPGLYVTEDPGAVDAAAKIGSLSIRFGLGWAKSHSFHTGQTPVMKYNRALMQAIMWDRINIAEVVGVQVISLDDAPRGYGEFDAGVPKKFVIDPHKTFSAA

Compound	Potency
O=C1CC(Sc2ncn[nH]2)C(=O)N1c1ccccc1 (configuration not stated)	316 nM (active)
Cc1ccc(N2C(=O)CC(Sc3ncn[nH]3)C2=O)cc1 (configuration not stated)	316 nM (active)
Oc1cccc2cc(-c3ccncc3)cnc12	inactive
Nc1ccc(Nc2cc(O)c3ncccc3c2)cc1	inactive
Oc1ccc(/C=C/c2c(F)cccc2F)c2cccnc12	inactive
COc1ccc(Cl)cc1CSc1ncn[nH]1	316 nM (active)
Oc1c(CN2CCCC2)cc(COCc2ccccc2)c2cccnc12	inactive
